# ASK1 primary: inhibitors of human ASK1 kinase | inhibition, % at 7.44 µM | AID 1159602 | Q99683 | AlphaScreen MKK6 phosphorylation by ASK1, luminescence | actives 0.99% (n = 22,000); in the data active = inhibition above about 35%;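 note: 0% = median of compound wells and 100% = no enzyme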
# ULK1 primary: inhibitors of human ULK1 kinase; O75385; AlphaScreen Atg13 phosphorylation by ULK1, luminescence; inhibition, % at 5.96 µM; actives 1.9% (n = 30,000); AID 1259251; in the data active = inhibition above about 43%;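 note: 0% = median of compound wells and 100% = no enzyme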
# Target sequence (O75385 whole entry, looked up): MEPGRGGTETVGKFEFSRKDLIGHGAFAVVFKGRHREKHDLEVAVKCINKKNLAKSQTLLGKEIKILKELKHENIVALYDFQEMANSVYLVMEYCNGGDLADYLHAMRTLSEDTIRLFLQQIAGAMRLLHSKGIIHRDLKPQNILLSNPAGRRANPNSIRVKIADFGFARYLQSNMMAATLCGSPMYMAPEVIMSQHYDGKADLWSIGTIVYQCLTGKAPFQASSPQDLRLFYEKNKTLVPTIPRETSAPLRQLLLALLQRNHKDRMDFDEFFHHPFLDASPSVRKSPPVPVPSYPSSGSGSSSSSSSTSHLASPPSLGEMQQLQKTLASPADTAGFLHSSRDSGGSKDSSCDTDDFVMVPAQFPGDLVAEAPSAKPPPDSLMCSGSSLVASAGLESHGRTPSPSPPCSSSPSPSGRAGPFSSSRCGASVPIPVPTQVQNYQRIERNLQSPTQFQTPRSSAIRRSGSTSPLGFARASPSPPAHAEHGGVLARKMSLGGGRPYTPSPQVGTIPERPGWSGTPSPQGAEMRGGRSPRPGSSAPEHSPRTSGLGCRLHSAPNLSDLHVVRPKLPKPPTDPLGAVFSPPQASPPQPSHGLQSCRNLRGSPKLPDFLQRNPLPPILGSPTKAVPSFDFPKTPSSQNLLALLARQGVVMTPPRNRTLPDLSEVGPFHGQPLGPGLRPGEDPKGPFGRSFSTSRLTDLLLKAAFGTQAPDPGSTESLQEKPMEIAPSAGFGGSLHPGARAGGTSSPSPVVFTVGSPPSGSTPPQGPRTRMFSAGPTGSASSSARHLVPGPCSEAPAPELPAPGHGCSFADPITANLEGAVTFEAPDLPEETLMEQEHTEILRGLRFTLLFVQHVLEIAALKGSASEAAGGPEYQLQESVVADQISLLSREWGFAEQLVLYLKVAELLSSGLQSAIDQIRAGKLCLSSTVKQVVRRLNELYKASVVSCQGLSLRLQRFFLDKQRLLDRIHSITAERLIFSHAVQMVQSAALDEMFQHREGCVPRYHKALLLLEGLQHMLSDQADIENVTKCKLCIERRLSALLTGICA
# * hit, by the source's call; . = not tested or not shown. Compounds with a hit are over-represented: about 2.5% of the library has one in this group of screens.
SMILES,ASK1 primary,ULK1 primary
N[C@H]1CCC[C@H](C(=O)Nc2cccc3c(=O)[nH]cnc23)C1,9,53*
c1ccc(CN2CCC(Nc3nc(N4CCOCC4)nc4nc[nH]c34)CC2)cc1,1,-18
Cc1cc(O)c2c(c1)Cc1cccc(O)c1C2=O,.,44*
CCC(C)(C)C(=O)Nc1nnc(C(F)(F)F)s1,.,8
Cc1cnc(Nc2ccc(-n3ccnc3)cc2)nc1NCCO,-8,50*
CC(=O)Nc1ccc(Nc2nc(Nc3ccncc3)nc3c2ncn3C(C)C)cc1,7,66*
FC(F)(F)c1cccc(CNc2cc(N3CCN(c4ccccn4)CC3)ncn2)c1,-4,-38
CC(C)n1cnc2c(NCc3ccccc3)nc(-c3ccc(C(N)=O)cc3)nc21,-2,-18
O=C(NC1CCN(Cc2ccccc2)CC1)c1cc(N2CCN(c3ccccn3)CC2)nc2ccccc12,-3,-4
CN(C)CCOc1cc(-c2cn[nH]c2)c(F)cc1NC(=O)C1COc2ccccc2C1 (centres undefined),5,-1
CC(C)n1cnc2c(Nc3ccccc3)nc(Nc3ccccn3)nc21,-4,49*
c1ccc2[nH]c(CNc3nc(Nc4ccncc4)nc4c3ncn4-c3ccsc3)nc2c1,18,49*
O=C(c1cc2nc(-c3ccco3)cc(C(F)(F)F)n2n1)N1CCCCC1,.,-6
Cn1cnnc1-c1ccc(Nc2nccc(-c3ccc(NS(C)(=O)=O)cc3)n2)cc1,1,-14
O=C(NCCO)C1CCN(c2ccc(Nc3ccc(C(F)(F)F)cc3)nn2)CC1,-12,46*
COc1ccc(-c2ncc(C)c(Nc3ccc(N4CCOCC4)cc3)n2)cn1,0,2
COc1ccc(Nc2nc(Nc3ccc(OCCN4CCCCC4)cc3)c3ncn(C(C)C)c3n2)cc1,33,57*
CC(C)n1cnc2c(Nc3ccccc3)nc(N3CCOCC3)nc21,2,17
Cc1nc(C)n(-c2ccc(Nc3ncc(Br)c(-c4cnn(C)c4)n3)cc2)n1,-93,87*
CC(C)n1c(NCCN2CCOCC2)nc2c(NCCc3ccc(O)cc3)ncnc21,1,7
O=C(Nc1ccc(N2CCOCC2)cc1)c1cccc(Nc2ccc(N3CCOCC3)cc2)n1,-1,48*
CC(=O)Nc1ccc(Nc2nc(Nc3ccncn3)nc3c2ncn3C(C)C)cc1,4,55*
CN1CCN(c2ccc(-c3nc(NCc4cccc(C(F)(F)F)c4)c4ncn(-c5ccccc5)c4n3)cc2)CC1,22,9
c1ccc(Nc2ccnc(Nc3ccncn3)n2)cc1,16,45*
CNC(=O)c1ccccc1Nc1cc(Nc2ccc(N3CCSCC3)cc2OC)ncc1C#N,33,86*
SMILES,ASK1 primary,ULK1 primary
Cc1cnc(Nc2ccc(N3CCOCC3)cc2)nc1NCCCN1CCCC1=O,-7,44*
COC(=O)Cn1c(O)c(N=NC(=O)C2COc3ccccc3O2)c2ccccc21 (centres undefined),.,-10
c1ccc(OCCNc2ccnc(Nc3ccccn3)n2)cc1,-4,-2
COc1ccc([C@H]2CN(Cc3ccccc3)CC2C(=O)Nc2ccc(-c3cn[nH]c3)c(OC)c2)cc1 (some centres undefined),16,-3
COc1cc(N2CCOCC2)ccc1Nc1cc(Nc2ccc(F)cc2OC)c(C(F)(F)F)cn1,18,26
Oc1ccc(Br)cc1/C=N/Nc1nc2nonc2nc1Nc1ccc(F)cc1,.,0
COc1cc(Nc2nc(NCc3ccccc3)c3[nH]cnc3n2)cc(OC)c1OC,-19,67*
CCOc1cc(/C=N\NC(=O)c2n[nH]c3c2CCCC3)ccc1O,.,44*
O=C(Nc1ccc2nc(-c3ccco3)c(-c3ccco3)nc2c1)N1CCCC1,.,67*
COc1cc(N2CCOCC2)ccc1Nc1cc(Nc2ccccc2S(=O)(=O)NC(C)C)c(C(F)(F)F)cn1,10,29
O=C(Cc1cn(-c2ccc(Nc3ccc4ncccc4c3)nn2)c2ccccc12)Nc1ccc(N2CCOCC2)cc1,24,18
O=C(NC1CC1)c1ccc2nc(NC3CCN(Cc4ccccc4)CC3)sc2c1,-6,-1
Cc1cc(NCCO)nc(Nc2ccc3ncccc3c2)n1,7,-1
O=C(O)c1cc(N2CCNCC2)nc2ccccc12,.,1
COc1cc2nc(-c3ccc(C(=O)N4CCN(C)CC4)cc3)nc(NCCN(C(C)C)C(C)C)c2cc1OC,1,1
COc1cc(Nc2nc(Nc3ccccc3)c3[nH]cnc3n2)cc(OC)c1OC,-10,65*
COc1ccc(Nc2ncc(Cl)c(Nc3ccccc3-c3ccn(C)n3)n2)cc1,22,13
O=C1CCCN1CCCNc1nc(Nc2ccc(Oc3ccccc3)cc2)c2[nH]cnc2n1,30,-22
Cc1cnc(Nc2ccc(N3CCOCC3)cc2)nc1Nc1ccc(N2CCOCC2)cc1,21,13
CC(=O)Nc1ccc(Nc2nc(N3CCOCC3)nc3c2ncn3C(C)C)cc1,3,32
CC(C)n1cnc2c(NCc3ccccc3)nc(Nc3ccc(N4CCOCC4)cc3)nc21,35,-5
CC(=O)Nc1ccc(Nc2nc(NCc3cccnc3)nc3c2ncn3C(C)C)cc1,5,68*
COc1cc(Nc2nc(NCCN(C(C)C)C(C)C)c3[nH]cnc3n2)cc(OC)c1OC,5,10
Cn1c(Nc2nc(Nc3ccc(N4CCOCC4)cc3)c3[nH]cnc3n2)nc2ccccc21,15,2
COc1cc2nc(Nc3ccc4ncccc4c3)nc(Nc3ccc(N4CCOCC4)cc3)c2cc1OC,10,2
SMILES,ASK1 primary,ULK1 primary
Cc1ncn(-c2ccc(Nc3ncc(Cl)c(-c4cnn(C)c4)n3)cc2)n1,-78,66*
Cc1ccc(-c2cccc3cnc(Nc4ccc(C(=O)N5CCOCC5)cc4)nc23)cn1,-14,58*
CCCNc1nc(-c2c(C)noc2C)nc2c1ncn2-c1ccccc1,0,-3
c1ccc(Nc2cc(N3CCC(N4CCOCC4)CC3)ncn2)cc1,10,6
NC(=O)c1ccc(-c2nc(Nc3ccc(N4CCOCC4)cc3)c3ncn(Cc4ccc(C(F)(F)F)cc4)c3n2)cc1,22,0
NC(=O)c1ccc(-c2cncc(C(=O)Nc3ccc(N4CCOCC4)cc3)c2)cc1,-20,17
Cn1c(Nc2nc(NCCO)c3ncn(Cc4ccc(C(F)(F)F)cc4)c3n2)nc2ccccc21,0,7
Cc1ncn(-c2ccc(Nc3ncc4cccc(-c5cn[nH]c5C)c4n3)cc2)n1,-21,55*
N#Cc1ccccc1Nc1cc(NC(=O)Cc2ccc(F)cc2)ncc1C(F)(F)F,14,-3
COc1ccc2c(c1)C[C@H](C(=O)Nc1ccc(-c3cn[nH]c3)cc1OCCN(C)C)CO2,-6,-4
Cc1nc(C)n(-c2ccc(Nc3nccc(-c4cc(-n5cncn5)cc(-n5cncn5)c4)n3)cc2)n1,10,17

# Screens from PubChem BioAssay.
